The structures appear in SMILES notation. Among all 7,900 compounds or so, about 400 (5.1%) showed an effect of 50% or more. Shown is part of a subset that was picked to be rich in strong results.

129 compounds from article PMC9574860, “Chemical Toolkit for PARK7: Potent, Selective, and High-Throughput” (Journal of Medicinal Chemistry, 2022) can be followed below.

Parkinson's disease protein 7 (PARK7/DJ1), sequence (Q99497 whole entry, looked up, the tested form may be a part): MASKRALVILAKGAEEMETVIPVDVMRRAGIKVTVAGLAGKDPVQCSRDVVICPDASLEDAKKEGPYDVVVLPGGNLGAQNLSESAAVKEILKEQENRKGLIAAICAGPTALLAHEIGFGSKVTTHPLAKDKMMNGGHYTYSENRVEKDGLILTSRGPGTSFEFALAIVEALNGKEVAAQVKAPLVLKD

This assay deals with Parkinson's disease protein 7 (PARK7/DJ1) (human, UniProt Q99497). The experiment in a line: primary screen, percent inhibition; read as competition with a fluorescent probe by fluorescence polarization; higher = more effect of the substance. The note with it: 100 µM. In outline:
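Covalent fragments at 100 μM final were incubated 2 h with 0.2 μM PARK7, then 20 nM probe JYQ-107 added for a further 2 h. Fluorescence polarization read at 480/520 nm; relative FP loss versus reference controls gave remaining enzyme activity.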
With `CC(C)(C)OC(=O)N1CCOc2cccc(B3OC(C)(C)C(C)(C)O3)c2C1`, the Inhibition % came to 3.79%.
The same measure for `O=C(CCCl)Nc1cccc(S(=O)(=O)N2CCCC2)c1`: 4.27%.
Turning to `Cc1nc2ccccc2nc1S`, the Inhibition % is on record as 2.7%.
The same measure for `C=CC(=O)N1CCCC(CC#N)C1` (stereo not drawn): 5.07%; for `CNC(=O)n1ccnc1`: 75.1%; for `Cc1cc(C(=O)CCl)c(C)n1CC(N)=O`: 4.29%.
The same measure for `C=CC(=O)N1CC(C)S(=O)(=O)C(C)C1` (stereo not drawn): 5.08%; for `COc1ccc(NS(=O)(=O)c2ccc(S(=O)(=O)F)cc2)cn1`: 100%.
Take `C=CC(=O)N1CCN(Cc2ccon2)CC1`: the Inhibition % worked out at 4.28%.
On to `C=CC(=O)N[C@@H]1C=C[C@H](CO)C1`, for which the Inhibition % was 8.28%.
The same measure for `C=CC(=O)NCc1nnc2n1CCCC2C(F)(F)F` (stereo not drawn): 8.99%; for `O=S(=O)(F)c1cc(Br)ccc1Cl`: 88.4%.
As for `Cc1cc(C#N)nc(NC2CCCCCC2)n1`, the figure is 2.75%; as for `Fc1ccccc1OCC1CO1` (stereo not drawn), 54.7%; as for `c1ncc(C2OCCO2)s1`, 38.6%.
`O=c1onc(-c2ccccn2)n1C1C=CCCC1` (stereo not drawn): the Inhibition % amounted to 5.08%.
The same measure for `O=C(O)[C@H]1CCCN1C(=O)C=Cc1ccccc1F`: 8.2%; for `CCc1cc(S(=O)(=O)n2ccnc2)ccc1OC`: 7.72%; for `O=C(CCl)Nc1ccc(Cl)cc1`: 60.3%.
The same measure for `O=C(CN1CCSC1=O)Nc1ccc2[nH]ncc2c1`: 60.9%; for `O=C(CCl)C1CCCCO1` (stereo not drawn): 94.5%.
As for `C=CC(=O)N1CCCC(c2nn(C)cc2C(=O)O)C1` (stereo not drawn), the figure is 0.724%; as for `CCn1cc(C2NC(=O)C23CCOCC3)cn1` (stereo not drawn), 2.01%; as for `C=CC(=O)N1CCOC(c2ccc(C(F)(F)F)cc2)C1` (stereo not drawn), 1.86%.
For the compound `CN(Cc1cccc(Cl)c1)C(=O)CCl`, the Inhibition % amounted to 49.6%.
The same measure for `COc1ccc(N2CCN(CC3CO3)CC2)cc1` (stereo not drawn): 12.9%.
The same measure for `CCCOc1cc(C)c(C)cc1S(=O)(=O)n1ccnc1C`: 8.09%; for `C=CC(=O)NC1CCc2nnc(CC)n2C1` (stereo not drawn): 7.66%; for `CC1(C)OB(c2ccc(Cl)cc2)OC1(C)C`: 4.5%.
For `CCC(C)c1ccccc1NC(=O)CCl` (stereo not drawn), the Inhibition % was found to be 16.8%.
As for `CN(Cc1ccccc1Cl)C(=O)n1ccnc1`, the figure is 2.68%; as for `O=C1NC(=O)C(CS(=O)(=O)F)N1` (stereo not drawn), 69.7%.
The same measure for `CS(=O)(=O)OCC1CCCNC1=O` (stereo not drawn): 7.7%; for `C=CC(=O)N1CC(C)OC(COC)C1` (stereo not drawn): 6.19%.
`C=CC(=O)NC1CCCN(c2ccc(F)cc2C)C1` (stereo not drawn): the Inhibition % is on record as 6.65%.
`C=CC(=O)N1CCCC1c1cccc2c1OCCO2` (stereo not drawn): the Inhibition % was 4.1%.
The same measure for `O=C(CCl)C1CCC(F)(F)CC1`: 96.8%; for `N#Cc1cccnc1S`: 11.9%.
The same measure for `Cc1nn(C)c(Cl)c1C=CC(=O)N1CCC(N)C1.Cl` (stereo not drawn): 17.1%; for `C=CC(=O)Nc1cccc(NC(C)=O)n1`: -0.654%.
For `CC(=O)Nc1cccc2c1CCN(C1CC(C)OC1=O)C2` (stereo not drawn), the Inhibition % amounted to 1.86%.
As to `C=CC(=O)NCC1OCCc2ccccc21` (stereo not drawn), the Inhibition % was 7.98%.
Take `CNC(=O)Oc1cccc(N)c1`: the Inhibition % is recorded as 20.5%.
`CC1CC1C(=O)N1CCC(CS(=O)(=O)F)C1` (stereo not drawn): the Inhibition % is recorded as 96.8%.
The same measure for `CC1CN(C(=O)C=Cc2ccnn2C)CC(C)N1.Cl` (stereo not drawn): 14.8%; for `O=C(CS)Nc1ccccc1F`: 81.5%.
As for `CS(=O)(=O)c1ccc(C(=O)CCl)cc1`, the figure is 87.3%; as for `C=CC(=O)Nc1ccccc1`, 3.57%.
Consider `Nc1cc2ccccc2nc1S`, for which the Inhibition % is given as 52%.
The same measure for `O=S(=O)(F)c1ccc(S(=O)(=O)NC2CCCC2O)cc1` (stereo not drawn): 16.5%.
In the case of `CC(CC(O)c1ccccc1)NC(=O)c1cccnc1S` (stereo not drawn), the Inhibition % stood at 5.61%.
Regarding `C=CC(=O)Nc1nsc(N2CCCC2)n1`, the Inhibition % came to 16%.
With `Nc1cc(N)nc(S)n1`, the Inhibition % amounted to 6.46%.
Take `O=C(O)CN1C(=O)CSC1=O`: the Inhibition % stood at 17.6%.
With `C=CCNS(=O)(=O)C=Cc1ccccc1`, the Inhibition % is listed as 7.29%.
For the compound `Cc1ccc(C(C)NC(=O)Cn2cnc(C#N)n2)cc1C` (stereo not drawn), the Inhibition % is reported as 3.5%.
For `Cl.Cl.NC1CCN(C2CCOC2=O)CC1` (stereo not drawn), the Inhibition % is reported as 5.74%.
As to `CC(C)n1ccnc1C(=O)CCl`, the Inhibition % is given as 48.7%.
The same measure for `C=CC(=O)NCCc1cscn1`: 5.76%; for `O=C(CCCl)Nc1ccc(S(=O)(=O)N2CCCC2)cc1`: 3.33%.
For the compound `NC(=O)COc1ccc(C(=O)CCl)cc1`, the Inhibition % stood at 5.31%.
With `Cc1noc(C)c1CNC(=O)CCl`, the Inhibition % was 46.7%.
As for `Cc1nc(C)c(C(=O)CCl)o1`, the figure is 95.2%.
With `O=C1OCCC1Sc1nnc(-c2cccs2)o1` (stereo not drawn), the Inhibition % was found to be 21.8%.
The same measure for `NS(=O)(=O)c1ccc2c(c1)CCN2C(=O)CCl`: 83.1%.
As for `C=CC(=O)N[C@H](C(=O)O)c1ccccc1`, the Inhibition % was found to be 3.77%.
The same measure for `Cc1ccc(Oc2ccccc2NC(=O)CCl)cc1`: 2.56%; for `Cc1cc(C)cc(NC(=O)CN2CCSC2=O)c1`: 5%; for `C=CC(=O)NCC1(C)CC(F)(F)C1`: 5.99%.
The same measure for `Cc1oc(C(=O)O)cc1C(=O)CCl`: 92.2%; for `O=S(=O)(F)CCSc1nc2ccccc2o1`: 70.3%.
As for `CCCC(C#N)NS(=O)(=O)c1ccc(S(=O)(=O)F)cc1` (stereo not drawn), the figure is 33.3%; as for `O=C(CCl)NCC(=O)c1cccs1`, 15.1%.
Turning to `O=S(=O)(F)CCSc1nnc2ccccn12`, the Inhibition % worked out at 53.9%.
Regarding `CS(=O)(=O)n1cc(N)cn1`, the Inhibition % was 10.7%.
The same measure for `O=C(C=Cc1cnc2ccccc2n1)N1CCCCC1`: 9.55%; for `CC1CCN(C(=O)C=Cc2cn(C)c(=O)n(C)c2=O)CC1`: 10.9%; for `O=S(=O)(C=Cc1ccccc1)NC1CCCn2ncnc21` (stereo not drawn): 12.3%.
As for `C=CC(=O)NC(C)c1cnn(C)c1` (stereo not drawn), the figure is 5.67%; as for `Cc1nn(-c2ccccc2)c(C)c1C=C(C#N)C(=O)O`, 6.36%.
As for `COC1CS(=O)(=O)CC1Cl` (stereo not drawn), the figure is 8.34%; as for `CC(=O)c1ccc(NC(=O)CCl)cc1`, 45.4%; as for `O=C(CCl)Nc1ccc(Oc2ccccc2)cc1`, 84.2%.
As to `O=C(CCl)NCCc1ccc(Cl)cc1`, the Inhibition % was found to be 41.2%.
As for `C=CC(=O)NCc1coc2ccccc12`, the figure is 7.72%.
For `O=C(CCl)NC(=O)c1ccc(Cl)cc1`, the Inhibition % was determined as 19.6%.
With `Cn1cc(C=CC(=O)N2CCc3ccccc32)cn1`, the Inhibition % is reported as 3.76%.
On to `COc1ccc(CN(C)C(=O)CCl)cc1`, for which the Inhibition % was found to be 61.5%.
As for `CC=C(C#N)c1ccc2c(c1)OCO2`, the figure is 12.1%; as for `Cc1cc(C(=O)Cn2cnc(C#N)n2)c(C)n1C`, 18.2%.
With `C=CC(=O)N1CCCC(n2ccc(C(=O)NC)n2)C1` (stereo not drawn), the Inhibition % is on record as 8.31%.
As for `O=C(CCl)Nc1ccccc1N1CCCC1=O`, the figure is -0.367%.
`CN(Cc1ccc(-c2ccc(Cl)cc2)o1)C(=O)CCl`: the Inhibition % is recorded as 79.2%.
With `CN1CCN(c2cccc(C#N)n2)CC1`, the Inhibition % turned out to be 5.08%.
In the case of `Cc1cnccc1NS(=O)(=O)c1ccc(S(=O)(=O)F)cc1`, the Inhibition % stood at 18.9%.
For `O=C(CCl)Nc1ccc([N+](=O)[O-])cc1C(F)(F)F`, the Inhibition % stood at 12.1%.
As for `O=C(CCl)c1ccc(N2CCOC2=O)cc1`, the figure is 24.5%.
As for `C=CC(=O)NC(CO)C1CCCO1` (stereo not drawn), the figure is 6.87%; as for `Cc1cn2c(C=C(C#N)c3ccccn3)c(C)nc2s1`, 13.6%; as for `CS(=O)(=O)c1cccc(NC(=O)CCl)c1`, 7.34%.
For `C=CC(=O)NCC1CCC2(CCC2)CO1` (stereo not drawn), the Inhibition % is given as 5.32%.
The same measure for `CC1(C)OB(c2cccc(Cl)c2)OC1(C)C`: -3.11%.
The same measure for `COc1cc(C)c(C)cc1S(=O)(=O)n1cccn1`: 6.67%; for `O=C(CCl)Nc1ccc(N2CCCCC2)nc1`: 88.9%.
Consider `O=C(CCl)Nc1ccc2c(c1)OCO2`, for which the Inhibition % was 46.5%.
The same measure for `O=C(CCl)Nc1ccc(F)c(F)c1`: 25.9%; for `C=CC(=O)NCC1CCC2(COC(C)C2)O1` (stereo not drawn): 2.62%.
Turning to `NS(=O)(=O)c1ccc(CCNC(=O)CCl)cc1`, the Inhibition % amounted to 17.2%.
As for `O=C1SCCN1CN1CCC(c2ccccc2)CC1`, the figure is 11.7%; as for `CC(c1ccc(F)c(F)c1)N(C)C(=O)CCl` (stereo not drawn), 92.5%.
As for `CCN(c1ccc(C(F)(F)F)c(C#N)n1)C1CCOC1` (stereo not drawn), the figure is 8.44%; as for `NC(=O)c1coc(C(=O)CCl)c1`, 96.3%; as for `O=S(=O)(F)c1ccc(S(=O)(=O)Nc2cccc(F)n2)cc1`, 54.7%.
For the compound `O=C(CCl)Nc1cc2ccccc2cc1C(=O)O`, the Inhibition % is listed as 66.3%.
The same measure for `C=CC(=O)N1CCCC(c2nc(C)c(C)s2)C1` (stereo not drawn): 6.18%; for `CN(C(=O)CCl)c1ccc([N+](=O)[O-])cc1`: 93.5%.
Turning to `Cc1cc(Br)ccc1NC(=O)CCl`, the Inhibition % is listed as 19.7%.
`Cc1csc(NC(=O)CS)n1`: the Inhibition % is given as 71.5%.
Regarding `N#Cc1nc(N2CC[C@H](O)C2)ccc1Cl`, the Inhibition % came to 9.73%.
For the compound `CC(C#N)NS(=O)(=O)c1ccc(S(=O)(=O)F)cc1` (stereo not drawn), the Inhibition % is recorded as 23.5%.
As for `C=CC(=O)N1CCN(C(=O)CN2C(=O)CCC2=O)CC1`, the figure is 6.08%; as for `Cc1cc(SC#N)cc(C)c1NC(=O)CCl`, 4.28%; as for `O=C(CCl)NCc1ccc(Cl)s1`, 15.9%.
For the compound `CCN(CC)S(=O)(=O)c1cc(NC(=O)CCl)ccc1C`, the Inhibition % is on record as 7.16%.
As for `COc1ccc(Cl)cc1NC(=O)CCl`, the figure is 14.9%; as for `O=C1NC(=O)C(CS)N1` (stereo not drawn), 84.8%.
With `C=CC(=O)N1CCOC(c2ccccc2)C1` (stereo not drawn), the Inhibition % was found to be 4.98%.
The same measure for `COc1ccc(CNC(=O)CCl)cc1OC`: 6.67%.
The same measure for `CC1CC(Sc2nnc(-c3ccco3)o2)C(=O)O1` (stereo not drawn): 1.96%.
